Most compounds without a hit are left out; they make up all but 12% or so of the library.
BAZ2B block – blocks human BAZ2B; 360,000 compounds, 4.4% hits; AlphaScreen BAZ2B-H3K14Ac peptide displacement; Q9UIF8; Potency, µM (series often up to 114 µM), for the others: top-dose activity change, negative = inhibition, usual class: inhibitors; AID 504333; also: % is scaled to controls: 0 for no effect and ±100 for the full control effect; nearly all actives have a fitted effect of over 60% in size
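Multi-concentration screen (max 110 uM) measuring displacement of acetylated histone H3 peptide from BAZ2B by AlphaScreen, using 50 nM protein, 50 nM peptide and 10 ug/mL streptavidin donor plus Ni-chelate acceptor beads.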
JMJD2A Tudor inh – inhibitors of human JMJD2A Tudor domain; O75164; AlphaScreen JMJD2A-Tudor / H3K4me3 peptide binding; Potency, µM (doses to about 114 µM), inactives show top-dose activity change, negative = inhibition, actives largely listed as inhibitors; 390,000 compounds, 4.4% hits; AID 504339; also: % is scaled to controls: 0 for no effect and ±100 for the full control effect; nearly all actives have a fitted effect of over 50% in size
Target sequence (O75164 whole entry, looked up, the tested form may be a part): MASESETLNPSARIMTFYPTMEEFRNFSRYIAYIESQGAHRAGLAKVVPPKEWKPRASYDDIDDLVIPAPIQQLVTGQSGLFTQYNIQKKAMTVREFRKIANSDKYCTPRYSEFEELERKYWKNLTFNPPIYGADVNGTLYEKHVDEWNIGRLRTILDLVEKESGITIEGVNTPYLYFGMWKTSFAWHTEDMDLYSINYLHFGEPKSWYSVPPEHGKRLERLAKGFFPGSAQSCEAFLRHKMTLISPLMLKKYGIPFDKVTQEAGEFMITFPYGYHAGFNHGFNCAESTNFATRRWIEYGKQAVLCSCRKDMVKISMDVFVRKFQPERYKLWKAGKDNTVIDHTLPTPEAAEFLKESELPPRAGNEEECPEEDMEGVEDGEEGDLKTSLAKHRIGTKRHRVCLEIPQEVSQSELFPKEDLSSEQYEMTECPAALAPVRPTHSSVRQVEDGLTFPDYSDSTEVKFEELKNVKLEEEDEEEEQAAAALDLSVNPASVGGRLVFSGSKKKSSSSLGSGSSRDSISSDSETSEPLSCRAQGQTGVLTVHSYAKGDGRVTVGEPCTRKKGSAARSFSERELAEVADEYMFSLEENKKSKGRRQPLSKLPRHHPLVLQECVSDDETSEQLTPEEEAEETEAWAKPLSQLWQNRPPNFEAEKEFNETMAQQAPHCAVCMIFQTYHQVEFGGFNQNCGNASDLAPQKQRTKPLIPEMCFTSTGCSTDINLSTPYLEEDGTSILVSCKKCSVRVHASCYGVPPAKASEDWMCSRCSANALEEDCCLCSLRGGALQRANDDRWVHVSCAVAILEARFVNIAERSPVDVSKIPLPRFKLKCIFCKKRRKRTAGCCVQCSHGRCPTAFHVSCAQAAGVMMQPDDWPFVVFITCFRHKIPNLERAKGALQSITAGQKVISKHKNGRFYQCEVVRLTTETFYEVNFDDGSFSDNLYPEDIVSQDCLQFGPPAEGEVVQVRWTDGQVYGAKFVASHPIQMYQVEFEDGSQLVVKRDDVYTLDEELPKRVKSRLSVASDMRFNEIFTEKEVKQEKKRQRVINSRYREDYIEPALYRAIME
G9a block – inhibitors of human histone lysine methyltransferase G9a; Q96KQ7; G9a H3K9 monomethylation, AlphaScreen, 2 h; Potency, µM (doses to about 102 µM), without a hit: at the highest dose activity, negative = inhibition, most hits filed as inhibitors; 350,000 compounds, 8.8% hits; AID 504332; also: % is scaled to controls: 0 for no effect and ±100 for the full control effect; nearly all actives have a fitted effect of over 75% in size
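Step 1: enzyme (final 20 nM) with compound, 15 min RT. Step 2: substrate peptide 500 nM and SAM 20 uM, 2 h RT. Step 3: anti-H3K9me1 antibody and AlphaScreen beads, 10 min, then plate read.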
L3MBTL1 block – inhibitors of human L3MBTL1 | Q9Y468 | Potency, µM (series often up to 57.1 µM), for inactives: at the top dose activity, negative = inhibition, actives largely listed as inhibitors | 230,000 compounds, 0.66% hits | AlphaScreen L3MBTL1–H3K9me1 peptide binding | AID 485360; also: % is scaled to controls: 0 for no effect and ±100 for the full control effect; nearly all actives have a fitted effect of over 60% in size
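AlphaScreen assay: L3MBTL1 (50 nM final) was preincubated 30 min at room temperature with biotinylated H3(1-15)K9me1 peptide (75 nM final), then 30 min with library compounds; streptavidin donor and nickel chelate acceptor beads (10 ug/mL final) added, 30 min dark.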
HP1b chromo inh – HP1-beta chromodomain-methylated histone interaction inhibition | 390,000 compounds, 0.56% hits | AlphaScreen HP1-beta / biotin-H3K9me3 peptide binding | Potency, µM (series often up to 114 µM), without a hit: top-dose activity change, negative = inhibition, hits mostly inhibitors; also: nearly all actives have a fitted effect of over 70% in size
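HP1-beta protein (50 nM final) preincubated 30 min at room temperature with biotinylated H3(1-18)K9me3 peptide (50 nM) in PBS pH 7.4, 0.01% Tween-20, then compound added for 30 min. AlphaScreen streptavidin donor/nickel chelate acceptor beads (10 ug/mL final), 30 min dark, luminescence read.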
Sfp inh – Sfp phosphopantetheinyl transferase inhibition; 310,000 compounds, 3.5% hits; Potency, µM, for the others: largest response in the series, negative = inhibition, actives largely listed as inhibitors; Biochemical Sfp PPTase activity, qHTS; Q9F4F7;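 also: the enzyme is Sfp with the accession as filed and its product quenches rhodamine fluorescence; 0% = enzyme reaction without inhibitor and -100% = no enzyme wells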
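With Hepes-Na pH 7.6 buffer containing 10 mM MgCl2, Sfp (15 nM) modified BHQ-2-YbbR (12.5 uM) using rhodamine-CoA (5 uM). Two reads 30 minutes apart at 525/598 nm yielded each well's rate.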
Starred values were filed as active, the others as inactive; u = inconclusive; x = no result shown; ! = not confirmed by another sample; [ ] = remark or other dose. Calls follow the shape of the dose curve; as a rule, active = well fitted curve in the direction sought with a large enough effect; inconclusive = small, poorly fitted or top-dose-only effect, or another doubt; inactive = no such curve, though single readings can be large; an effect the other way counts as inactive or inconclusive. Potency is read from the fitted curve at half-maximal effect.

SMILES | BAZ2B block | JMJD2A Tudor inh | G9a block | L3MBTL1 block | HP1b chromo inh | Sfp inh
Cc1cc(C)c(OCCCCn2cnc3ccccc3c2=O)c(C)c1 | 18% | 1% | x | -1% | 56% | -11%
CC(C)c1nc2ccc(C(=O)NCc3ccc(N(C)C)cc3)cc2o1 | u | u | 16µM* | x | 1%[57 µM] | x
O=C(O)/C=C/c1cnc[nH]1 | 7% | -13% | 13µM*! | 0% | 36% | -17%
Cc1cccc(C)c1NS(=O)(=O)c1ccc2c(c1)[C@H]1C=CC[C@H]1[C@@H](c1ccc(Cl)cc1)N2 | -37% | -32% | 3.5µM* | x | 6% | x
COc1ccc(S(=O)(=O)CCC(=O)NCc2ccc(C)o2)cc1 | 1% | -26% | x | 1% | 6% | 50µM*
COc1ccc(-c2cccc(C(=O)N3CCOCC3)c2)cc1 | -6% | -16% | 6% | -2% | 12% | 11%
O=C1c2ccccc2C(=O)C2OC12 (stereo not drawn) | -14% | x | 8.9µM* | x | x | u
CN(CCOc1ccc(F)cc1)Cc1ccccc1 | 50µM* | 0.79µM* | 10µM* | -2% | u | -12%
O=C(CCS(=O)(=O)c1ccccc1)Nc1nc2c(s1)COc1ccccc1-2 | -37% | -27% | 50µM* | -1% | 13% | -9%
Cc1cccc(-c2nc(SCC(=O)N3CCc4ccccc43)c3c(=O)n(C)c(=O)n(C)c3n2)c1 | 7% | 3% | -2%[59 µM] | x | 28%[57 µM] | x
CCCCn1c(N)c(N(CC(C)C)C(=O)CC2OC(=O)c3ccccc32)c(=O)[nH]c1=O (stereo not drawn) | -4% | -13% | -10% | 8% | 8% | x
CC(=O)c1ccc(-n2c(CCC(=O)O)ccc2-c2ccc(Cl)cc2)cc1 | u | -31% | 40µM* | x | -4% | 2%
Fc1ccc(CSc2nncn3c2cc2occc23)c(Cl)c1 | u | -30% | u | x | -3% | x
Cn1c(=O)n(C)c2cc(S(=O)(=O)Nc3ccccc3C(=O)O)ccc21 | -31% | -18% | 8% | 4% | 20% | 20%
COc1cc(OC)cc(C(=O)N[C@H](C(=O)Nc2nc3ccc(S(C)(=O)=O)cc3s2)C(C)C)c1 | -13% | -8% | 40µM* | x | 58% | -8%
CCOc1cc(C(c2c(C)[nH][nH]c2=O)c2c(C)[nH][nH]c2=O)cc([N+](=O)[O-])c1O | -35% | -24% | 6%[0.501 µM] | x | -14% | -4%
O=C1C(=O)N(c2ccccc2)C(c2ccccc2[N+](=O)[O-])/C1=C(\O)c1ccccc1 (stereo not drawn) | u | -32% | u | -4% | u | 13µM*
CC(/C=C1\SC(=S)N(CCCC(=O)Nc2ccc(C(=O)O)cc2)C1=O)=C\c1ccccc1 | 40µM* | u | 13µM* | -4% | -28% | -10%
Cc1ccc(C(=O)Nc2c(C)cc(C)c3cccnc23)cc1 | 30% | 46% | 20% | 0% | 85% | -22%
CCCC(=O)NC(=S)Nc1cccc(NC(=O)c2ccccc2Cl)c1 | -6% | u | -14%[59 µM] | 3% | 31% | -1%
Cc1ccccc1NC(=O)Nc1ccccc1C(N)=O | 2% | -13% | -3%[59 µM] | -5% | -7% | 10%
COc1ccc(-c2nnc(SCC(=O)NCCc3ccc(OC)c(OC)c3)nc2-c2ccc(OC)cc2)cc1 | u | u | 8.9µM* | x | 6% | x
COc1ccc2cc(Br)ccc2c1CC(=O)N(C)C | -10% | -6% | u | 3% | 38% | 19%
CCc1cc2c3c(c1)C(C)CC(C)(C)N3C(=O)/C2=C1\SC(=O)NC1=O (stereo not drawn) | u | 50µM* | 25µM* | u | u | 6%
CCc1ccc(-n2c(=S)sc3c(=O)n(-c4ccccc4C)c(SCC(=O)O)nc32)cc1 | -2% | -16% | -10% | x | 32% | 8%
SMILES | BAZ2B block | JMJD2A Tudor inh | G9a block | L3MBTL1 block | HP1b chromo inh | Sfp inh
Cc1cnc(CNc2cc(-c3cccnc3)ncn2)cn1 | x | x | -3%[0.501 µM] | x | x | 11%
O=[N+]([O-])c1cc(C(F)(F)F)cc([N+](=O)[O-])c1NN=C1CCCCC1 | 11µM* | 22µM* | 10µM* | u | 20µM* | u
Cc1ccc(C2Nc3ccccc3-n3c(-c4ccccc4)c4c(=O)n(C)c(=O)n(C)c4c32)cc1 (stereo not drawn) | -21% | -27% | u | x | 24% | x
COc1ccc(N2CCN(C3CCCN(Cc4ccc(F)cc4Cl)C3)CC2)cc1 (stereo not drawn) | u | u | 71µM* | -9% | -30% | 4%
O=c1c2ccccc2nc2n1C(CBr)CN2 (stereo not drawn) | -2% | -18% | 17%[59 µM] | x | 66% | 8%
Nc1ccc(O)cc1C(=O)OCC(=O)C12CC3CC(CC(C3)C1)C2 | 50µM* | u | 32µM* | u | -19% | -1%
CCOC(=O)C1=C(c2ccccc2)N=c2s/c(=C\c3ccco3)c(=O)n2C1c1cccs1 (stereo not drawn) | 11µM* | 25µM* | u | 22% | -35% | 50µM*
CCOc1cc(N)c(Cl)cc1C(=O)NCC1CN(Cc2ccc(F)cc2)CCO1 (stereo not drawn) | x | 50µM* | 0%[59 µM] | x | 10% | -7%
COc1ccc(NC(=O)C(=O)NCC(c2ccco2)N2CCc3ccccc3C2)cc1OC (stereo not drawn) | -1% | -9% | -13%[2.33 µM] | -3% | 21% | x
COc1ccc(N2C3=C(C(=O)CC(C)(C)C3)C(c3ccccc3OC)C3=C2CC(C)(C)CC3=O)cc1 | -3% | -3% | -9%[12.7 µM] | 23% | 67% | -9%
CN1CCC(N(C)C(=O)/C=C/c2cn(-c3ccccc3)nc2-c2cccs2)CC1 | -28% | u | -18% | -7% | -24% | u
Cc1cc(C)cc(NC(=O)Cn2c(C(F)(F)F)nc3ccccc32)c1 | 1% | 7% | 6%[59 µM] | x | 27% | x
O=C(CNC(=O)c1ccc(Cl)cc1)OCc1cc(=O)n2nc(C3CC3)sc2n1 | -9% | -11% | 2%[59 µM] | x | 25% | x
Cc1ccc(OCCn2cnc3c2c(=O)n(C)c(=O)n3C)cc1 | 1% | -6% | 45µM* | x | 29% | 15%
CCOc1ccc(C2C(C(=O)Nc3ccccc3)=C(C)N=c3s/c(=C/c4cccc(OCC(=O)O)c4)c(=O)n32)cc1 (stereo not drawn) | u | u | 50µM* | 35µM* | 9% | 79µM*
COc1ccc(NC(=O)CN(C)CC(=O)Nc2ccc(N3CCOCC3)cc2)c([N+](=O)[O-])c1 | 45µM* | u | 4%[59 µM] | x | -7% | -4%
O=C(c1cc(-c2ccc(O)cc2)on1)N1CCN(c2ccc(F)cc2)CC1 | u | u | x | -14% | 9% | -9%
Cc1ccc(NC(=O)CSc2nc(-c3ccco3)nc3cc(=O)[nH]n23)cc1C | 40µM* | -34% | u | x | 28% | x
Cc1ccc(NC(=O)CS(=O)CC(=O)Nc2ccccc2-c2ccc(C)o2)cc1 (stereo not drawn) | -8% | -23% | u | x | 26% | -14%
CC[C@]12c3[nH]c4ccccc4c3CCN1C(=O)C(CC(=O)NC/C=C(\C)CCC=C(C)C)C[C@@H]2C(=O)N1CCN(C(=O)c2ccco2)CC1 (stereo partly drawn) | x | u | x | -6% | 7% | x
O=C1C(=O)N(Cc2cccnc2)C(c2ccccn2)/C1=C(/O)c1ccccc1 (stereo not drawn) | u | u | u | 8% | 5% | 4%
N#Cc1c(Nc2ccccc2)sc(C(=O)C2CC2)c1N | 13% | 1% | 79µM* | 4% | 42% | -12%

Assay outcomes deposited in PubChem by National Center for Advancing Translational Sciences (NCATS).
